Experimental data from PubChem BioAssay AID568 (Sanford-Burnham Center for Chemical Genomics, 2006).
Out of some 83,000 compounds screened, fewer than 10 were called active. No rule for the calls is given here. A selection follows. Entries with a potency or affinity are not part of this list.

target: Heat shock cognate 71 kDa protein (Homo sapiens) (UniProt P11142); experiment: small molecules displacing fluorescent ligand from Hsc70 – biochemical, fluorescence polarization, primary screen (AID 568); conditions: mP, at 20 µM, active compounds read high
Sequence (P11142 whole entry, looked up): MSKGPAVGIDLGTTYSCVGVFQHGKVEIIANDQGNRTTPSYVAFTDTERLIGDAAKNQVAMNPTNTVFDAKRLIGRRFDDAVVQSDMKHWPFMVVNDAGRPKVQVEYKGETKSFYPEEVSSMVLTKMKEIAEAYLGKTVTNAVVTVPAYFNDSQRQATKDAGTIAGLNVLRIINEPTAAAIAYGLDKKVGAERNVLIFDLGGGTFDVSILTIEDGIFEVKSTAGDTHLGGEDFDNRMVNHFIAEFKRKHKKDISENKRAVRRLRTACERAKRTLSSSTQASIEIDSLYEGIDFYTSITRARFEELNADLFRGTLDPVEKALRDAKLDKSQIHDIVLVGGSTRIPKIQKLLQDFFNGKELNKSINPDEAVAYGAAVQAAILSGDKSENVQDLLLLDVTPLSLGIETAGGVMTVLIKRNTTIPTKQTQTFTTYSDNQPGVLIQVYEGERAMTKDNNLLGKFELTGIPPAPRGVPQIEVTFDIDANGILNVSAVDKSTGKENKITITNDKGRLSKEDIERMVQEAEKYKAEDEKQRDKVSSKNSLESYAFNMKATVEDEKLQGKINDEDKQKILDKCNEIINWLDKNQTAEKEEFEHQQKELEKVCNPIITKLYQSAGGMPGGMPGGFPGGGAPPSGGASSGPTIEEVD
Sequence (P11142 whole entry, looked up): as above

displacement, inactive:
CN1C(=S)SC(/[N+]([O-])=C\c2ccco2)C1(C)C (configuration not stated) -8.3%
CCOC(=O)c1sc(NC(=O)C2CCCO2)c(C(=O)OC)c1C (configuration not stated) 2.1%
Cc1ccc(-c2cc3nc(C)cc(NCc4ccco4)n3n2)cc1 -12.6%
CCOC(=O)N1CCC(N2C(=O)c3ccccc3C2Nc2ccc(Cl)cn2)CC1 (configuration not stated) 0%
CCC(=O)N1CCc2cc(Br)cc(S(=O)(=O)NCC3CCCO3)c21 (configuration not stated) 5.2%
COc1ccc(-c2nnc3sc(CCN4C(=O)c5ccccc5C4=O)nn23)cc1 -0.6%
O=C(N1CCN(c2ccccc2)CC1)C(F)(F)C(F)(F)F 8.8%
CCOC(=O)CCSCC(=O)Nc1cc(C)on1 4.3%
Cc1ccc(NCc2nnc(SCC(=O)OC3CCCCC3)o2)c(C)c1 -6.7%
CCN1CCN(C(=O)c2sc3nc(C)nc(N4CCC(C)CC4)c3c2C)CC1 -3.6%
CN(c1ccccc1)C(c1ccc(F)cc1)c1nnnn1C1CCCC1 (configuration not stated) -4.6%
CCOC(=O)c1ccc(COC(=O)CNC(=O)CNC(=O)c2ccc(OC)cc2)o1 -3.7%
CC(C)C(c1nnnn1Cc1ccc(F)cc1)N1CCSCC1 (configuration not stated) -2.2%
COc1ccc(CCN2CNc3c(c(=O)n(C)c(=O)n3C)C2)cc1 0.1%
O=C(CSc1nnc(-c2ccncc2)n1CC1CCCO1)NCc1ccccc1 (configuration not stated) -0.2%
O=C(Nc1ccc(N2CCOCC2)cc1)c1cccc(S(=O)(=O)N2CCC(Cc3ccccc3)CC2)c1 -1.4%
Cc1ccc(OCC(=O)Nc2cc(-c3nn4c(C)nnc4s3)ccc2C)cc1 4.5%
Clc1ccc(/C=N/c2c(-c3ccco3)nc3ccccn23)cc1 3.7%
CC(NC(=O)c1ccc(CS(=O)(=O)c2cccc(C(F)(F)F)c2)o1)c1ccc2c(c1)OCCO2 (configuration not stated) -1.8%
COc1ccc(C(=O)Oc2cccnc2)cc1 -4.3%
Cc1ccc(C)c2c1[nH]c1ccccc12 1.5%
CC(C)Cc1cc(C(=O)N2N=C(C(F)F)CC2(O)C(F)F)c2ccccc2n1 (configuration not stated) 1.5%
COc1cc2cc(C(c3nnnn3C3CCCC3)N3CCCCCC3)c(=O)[nH]c2cc1OC (configuration not stated) -5%
COCCN1C(=O)c2ccccc2C(C(=O)NCCN(C)C)C1c1ccc(F)cc1 (configuration not stated) -4.9%
CCCCn1c(=O)n(CC(=O)Nc2ccc(C)c(Cl)c2)c(=O)c2c1ncn2Cc1ccco1 -21.2%
CCOc1ccc(CC(C(=O)NN)C(=O)NN)cc1CN(C)C 2.3%
COc1ccc(Br)cc1CNC(=O)C1CCCN(S(C)(=O)=O)C1 (configuration not stated) -2%
OC(COc1ccc2c(c1)OCO2)CN1CCc2ccccc2C1 (configuration not stated) 1.3%
COCCNC(=O)C(c1ccc(C)o1)N(Cc1ccco1)C(=O)c1snc(C(N)=O)c1N (configuration not stated) 5.3%
CC1=CN2C(=NC(=O)CC2(C)C(=O)N(CC(=O)NC2CCCC2)c2ccccc2C)C=C1 (configuration not stated) -1.4%
CC(=O)OCCn1c(Br)nc2c1c(=O)[nH]c(=O)n2C 4.4%
Cc1nc2c(C(=O)N3CCCCC3)cnn2c(C)c1Cc1ccccc1F 2.6%
COC(=O)[C@H](Cc1ccccc1)NC(=O)N1CCC(C)CC1 -1.3%
CN1CCN(S(=O)(=O)c2ccc(N3CCN(S(=O)(=O)/C=C/c4ccccc4)CC3)nc2)CC1 -5.3%
Cn1cnnc1SCCC(=O)Nc1ccc(Cl)cc1 4.9%
CC1CCCCC1NC(=O)Cn1ncc2ccccc21 (configuration not stated) -0.3%
CCC(Sc1nc2n[nH]c(C)c2c(=N)n1-c1cccc(Cl)c1C)C(=O)N(CC)CC (configuration not stated) -7.7%
Cc1ccc(-c2noc(C3CCCN(C(=O)c4ccccc4)C3)n2)o1 (configuration not stated) 1.4%
CCc1ccc2nc(NC3=NCN(CCOC)CN3)nc(C)c2c1 0.7%
Cc1ccc(N2CN=C(c3ccccc3)NC2=S)cc1 -3.8%
CCOC(=O)c1ccc(NC(=O)CSc2nc(C)cc(=O)[nH]2)cc1 -2.1%
O=C(NC1CCCCCCC1)c1ccco1 -2.6%
Cc1c(/C=C/C(=O)c2cccs2)cnn1C 0.7%
CCOc1cccc(C(=O)Nc2ccc(N(CC)CC)cc2)c1 -1.7%
O=C1c2ccsc2SCCN1Cc1ccc(Cl)cc1 3.5%
Nc1ccccc1SCc1cn2cccnc2n1 -0.9%
CC(C)[C@H](NC(=O)OC(C)(C)C)c1nnc(SCc2cccc(F)c2)o1 6.2%
CC(C)(C)c1ccc(-c2nnc(SCCN3C(=O)c4ccccc4C3=O)o2)cc1 -4.1%
CCCn1nnc(NC(=O)c2ccccc2Br)n1 -4.1%
Cc1ccc2nc(NC(=O)c3cccs3)sc2c1 1.4%
Cc1ccccc1-n1c(=O)cc(N2CCN(C(=O)c3ccco3)CC2)[nH]c1=O -0.4%
COc1ccc2[nH]cc(C(=O)CN3CCN(C(=O)c4ccco4)CC3)c2c1 -1.6%
COc1ccc(C2C(C(=O)NC(C)C)c3ccccc3C(=O)N2C)cc1OC (configuration not stated) -8.3%
COc1ccc(C(=O)CN2C(=O)c3ccccc3C2=O)c(OC)c1C -1.2%
O=C(CC12CC3CC(CC(C3)C1)C2)NCO -2.2%
CCCCOCC(O)Cn1c(C)nc2ccccc21 (configuration not stated) -2.3%
CN=C1SC(CC(=O)Nc2cccc(Cl)c2Cl)C(=O)N1C (configuration not stated) 0%
COc1nc(OC)nc(N2CCCCCC2)n1 7.4%
c1cncc(-c2nc3cc(Cc4ccc5oc(-c6cccnc6)nc5c4)ccc3o2)c1 -0.1%
COCCCn1c(SCC(=O)Nc2ccc3c(c2)OCCO3)nnc1-c1ccoc1C -9.3%
Cn1cccc1Cc1nnc(SCC(=O)NCc2ccccc2)n1-c1ccc(F)cc1 1.3%
CC(C)CC(=O)Nc1ccc(-c2cn3ccsc3n2)cc1 3%
CCOC(=O)c1sc(=S)n(-c2ccccc2OC)c1N 4.2%
COc1ccc(N(CC(=O)Nc2cc(OC)ccc2OC)S(=O)(=O)c2c(C)nn(C)c2C)cc1 -0.1%
Oc1c(Cl)cc(Cl)c2c1NCCC2 1%
Oc1c(Cl)cc(Cl)cc1Sc1cc(Cl)cc(Cl)c1O 11.6%
NC(=O)CSc1nnc(Cc2ccc3c(c2)OCO3)n1C1CCCCC1 -4.2%
COc1cccc(Nc2c(F)c(F)c(F)c(F)c2C(=O)O)c1 3.7%
CC1(C)CC(=O)C2=C(C1)OC(N)=C(C#N)C21C(=O)N(Cc2ccccc2Cl)c2ccccc21 (configuration not stated) -38.5%
O=C(CSc1nc(-c2ccco2)cc(C(F)(F)F)n1)NC1CCCCCCC1 -4.2%
Cc1ccc2c(c1)N(Cc1ccc3c(c1)OCO3)C(=O)C(C)O2 (configuration not stated) -2.1%
O=C(Cn1cnc2c(nnn2Cc2ccccc2)c1=O)N1CCCc2ccccc21 2%
CC(=O)NCCc1ccc(S(=O)(=O)NC2OC(=O)c3ccccc32)cc1 (configuration not stated) -3.3%
CC1(C)Cc2c(c(N3CCOCC3)nc3sc4c(=O)[nH]cnc4c23)CS1 -5%
C=CCN1C(=O)C2C(C(=O)NCc3ccccc3)C3C=CC2(O3)C1C(=O)NC(C)(C)C (configuration not stated) -3.6%
O=C1CCCCCN1CSc1nc2ccccc2s1 5.1%
CCOC(=O)N1CCN(C(=O)CN(c2ccc3c(c2)OCO3)S(C)(=O)=O)CC1 0.1%
Oc1ccccc1-c1cc(-c2ccco2)[nH]n1 1.3%
CC(=O)Nc1ccc(S(=O)(=O)N(C)CC(=O)Nc2ccccc2N2CCOCC2)cc1 -0.5%
COc1ccc(-c2nc(CS(=O)CC(=O)NCc3cccnc3)c(C)o2)cc1 (configuration not stated) 1.8%
Cc1ccc(C)c(N(CC(=O)NC2CCCC2)C(=O)CCCC(=O)Nc2ccccn2)c1 4.6%
CN1CCc2c(sc3c2C(=O)NC(/C=C/c2ccco2)N3)C1 (configuration not stated) 5.2%
CCOc1c(Cl)cc(C(=O)NCCN2CCCCC2)cc1Cl -10.7%
Cc1ccccc1NC(=O)Cn1cccc1 -0.7%
Cc1ccc(-c2nn3c(-c4ccco4)nnc3c3ccccc23)cc1S(=O)(=O)NCC1CCCO1 (configuration not stated) 1%
CC1CC(C)CN(CCCNC(=O)C2CCN(S(=O)(=O)N3CCCCC3)CC2)C1 (configuration not stated) -3.8%
O=C(Nc1ccc(-c2nc3ccccc3[nH]2)cc1)c1ccco1 -7.1%
CC(C)N(C#N)c1nc(N2CCOCC2)nc(N2CCOCC2)n1 9.4%
CC1=C(C(=O)N(C)CCC#N)C2(CCCCC2)OC1=O -1.4%
O=C(NC(Cc1ccccc1)c1nc2ccccc2[nH]1)C1CC(=O)N(c2ccc3c(c2)OCCO3)C1 (configuration not stated) -10.1%
Cc1ccc(C(=O)Nc2cc(=O)n(C)c(=O)n2C)o1 5.3%
O=C(CCCn1c(=S)[nH]c2cc3c(cc2c1=O)OCO3)N1CCN(c2ccccn2)CC1 -4.4%
Cc1cnc(NC(=O)c2cc3c(C)nn(-c4ccccc4)c3s2)s1 -5.6%
CC1CCN(C(=O)c2cc(-c3ccccc3O)on2)CC1 -5%
CCOC(=O)C1CCCN(CCC(=O)Nc2ccc(C)cc2)C1 (configuration not stated) -2.2%
CCCCN(C(=O)CNC(=O)c1ccco1)C(C(=O)NC1CCCC1)c1ccc(OC)cc1 (configuration not stated) 2.3%
O=C(Nc1ccc(F)c(F)c1)c1cccnc1 -5.4%
Cc1cc(C(=O)CN2C(=O)NC(c3ccccc3)(c3ccccc3)C2=O)c(C)n1Cc1ccccc1 -22.9%
Cc1nnc(SCC(=O)Nc2ccc(S(=O)(=O)N3CCCCC3)cc2)s1 -3.1%
CN(C)S(=O)(=O)c1ccc(NC(=O)c2c(F)cccc2Cl)cc1 -2.2%
Cc1c(C(=O)OCC(=O)N2c3ccccc3CC2C)oc2ccccc12 (configuration not stated) -0.6%
O=C(NCCN1CCOCC1)Nc1ccc(Cl)cc1Cl -6.7%
